± gives the standard deviation of the averaged measurements.
Legend:
Conditions in all cases: concentration: 10 µM; 24 h
HCC1569 [1] = test: cell number relative to DMSO (% of DMSO); higher = more cells (less growth inhibition / toxicity)
Procedure, shortened: (§1)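 Using 384-well plates with 800 cells per well in RPMI plus 10% FBS, HCC1569 and TDF cells were exposed to compounds at 10 µM, in triplicate, for 24 h at 37 °C. Imaging of six fields per well at ×10 followed H1.0 and DAPI staining. The reported quantity, H1.0 nuclear intensity or cell number, is a median of replicates given as percent of the plate control, and HCC1569 values were smoothed for positional effects.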

TDF [2] = test: as above
Procedure, shortened: as §1

TDF [3] = test: H1.0 immunofluorescence intensity relative to DMSO (% of DMSO); higher = stronger H1.0 induction, active = 120 or more
Procedure, shortened: as §1

HCC1569 [4] = test: H1.0 immunofluorescence intensity relative to DMSO (% of DMSO); higher = stronger H1.0 induction, active = 140 or more
Procedure, shortened: as §1
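Wherever H1.0 immunofluorescence intensity relative to DMSO is given: TDF is a line of transformed human dermal fibroblasts of mesenchymal origin.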
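Wherever cell number relative to DMSO is given: TDF denotes transformed human dermal fibroblasts of mesenchymal origin.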

Structure (SMILES)	cell number (HCC1569 [1])	cell number (TDF [2])	H1.0 immunofluorescence intensity (TDF [3])	H1.0 immunofluorescence intensity (HCC1569 [4])
Br.C=CCN1CCc2c(cc(O)c(O)c2Cl)C(c2ccccc2)C1 (racemic)	94.1	79.4	96.2 (inactive)	107 (inactive)
Cc1ccc(NC2=CC(=O)c3sc(C)nc3C2=O)cc1	27.9	14.5	122 (active)	104 (inactive)
CC(C)NCC(O)c1ccc(O)c(O)c1 (racemic) [DL-Isoproterenol]	107	108	93.8 (inactive)	101 (inactive)
CCOC(=O)C1=C(C)NC(C)=C(C(=O)OC)C1c1cccc(Cl)c1Cl (stereo unspecified) [Felodipine]	102 ± 2.2	117.1 ± 0.85	86.3 (inactive)	97.5 (inactive)
CC(=Cc1ccc(C(=O)O)cc1)c1ccc2c(c1)C(C)(C)CCC2(C)C	100.2 ± 0.57	106 ± 2.4	89.4 (inactive)	111 (inactive)
NC(=O)c1ccc(-c2nc(-c3ccc4c(c3)OCCO4)c(-c3ccccn3)[nH]2)cc1	97.4	108	94.2 (inactive)	122 (inactive)
NC(N)=S [Thiourea]	100	108	92.6 (inactive)	99.6 (inactive)
O=c1ccn(C2OC(COP(=O)([O-])OP(=O)([O-])O)C(O)C2O)c(=O)[nH]1.[Na+].[Na+] (stereo unspecified) [Uridine 5'-diphosphate sodium]	105	106	95.6 (inactive)	98.7 (inactive)
COc1ccc(CC2c3cc(OC)c(OC)cc3CC[N+]2(C)C)cc1OC.[I-] (stereo unspecified) [Laudanosine methiodide]	101	112	91.3 (inactive)	93.6 (inactive)
CCN1CCCC1CNC(=O)c1c(O)c(Cl)cc(Cl)c1OC.O=C(O)C(O)C(O)C(=O)O [S(+)-Raclopride L-tartrate]	101	105	90.3 (inactive)	99.9 (inactive)
COc1cccc2oc(-c3ccccc3)cc(=O)c12 [5-Methoxyflavone]	99.7	84.4	100 (inactive)	98.8 (inactive)
CNCCCC12CCC(c3ccccc31)c1ccccc12.Cl [Maprotiline hydrochloride]	97.8	102	106 (inactive)	99.1 (inactive)
COC(=O)C1C(O)CCC2CN3CCc4c([nH]c5ccccc45)C3CC21.Cl (stereo unspecified) [Rauwolscine]	103	99.5	95.5 (inactive)	95.6 (inactive)
Nc1nc(=O)c2ncn(COC(CO)CO)c2[nH]1 [Ganciclovir]	105 ± 4	99.6 ± 5.2	95.2 (inactive)	99.6 (inactive)
CN1CCc2cc(Cl)c(O)cc2C(c2ccccc2)C1.Cl (stereo unspecified)	103	104	88.5 (inactive)	94.6 (inactive)
O=[NH+]C=C1C=CN(CN2C=CC(=C[NH+]=O)C=C2)C=C1.[Br-].[Br-] [1,1'-methylenebis(4-(nitrosomethyl)pyridinium) bromide]	105	99	89.7 (inactive)	93.7 (inactive)
COc1ccc(-c2ccc(N)[n+](CCCC(=O)O)n2)cc1.[Br-]	105	97.9	96.2 (inactive)	103 (inactive)
C=C1C(=CC=C2CCCC3(C)C2CCC3C(C)C=CC(O)C2CC2)CC(O)CC1O (stereo unspecified) [Calcipotriene]	97.8	109	91.9 (inactive)	115 (inactive)
CCCCCCCCC=CCCCCCCCCCCCCC(=O)O [14(Z)-Tricosenoic acid]	100	106	100 (inactive)	101 (inactive)

— the supplement of paper PMC7156485
